Source: PubChem BioAssay
HT1080 IDH1KD tx = kills HT-1080 cells with IDH1 knockdown. HT-1080 IDH1 knockdown viability, ATP luminescence, 48 h. Potency, µM (series often up to 46.1 µM), without a hit: top-dose activity, negative = toxicity, actives largely listed as cytotoxic. 360,000 compounds, 2% hits. AID 686971;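 further: potency means the concentration at half of the fitted maximal effect; 0% = DMSO wells and -100% = cell-free medium wells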
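Cytotoxicity counter-line: IDH1KD HT-1080, 48 h, CellTiter-Glo. Curves classed by r2, magnitude and activity.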
IL1B secr inh = inflammasome signaling inhibition, IL-1 beta readout; THP-1 LPS/ATP IL-1B secretion, AlphaLISA, 16 h; hits give low values; activity change, % at 57.5 µM; 360,000 compounds, 4.7% hits; AID 743279; in the data active means activity change below about -50%; inconclusive means mostly about -30% to -49%
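Secreted IL-1B measured by AlphaLISA bead assay after 16 h compound exposure of THP-1 cells; compounds (final up to 57.5 uM) added 1 h before LPS (250 ng/mL) and ATP (1.25 mM) stimulation; lower signal means less secretion.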
DT40 TDP1 CPT = growth inhibition of DT40 Tdp1-/-;hTDP1 cells with camptothecin (screen for TDP1 inhibitors). chicken DT40 Tdp1-/-;hTDP1 cells + 20 nM CPT, ATP luminescence, 48 h. Potency, µM (titrated, usually from 46.2 µM), without a hit: top-dose activity change, negative = growth inhibition, usual class: inhibitors. 420,000 compounds, 12% hits; further: potency means the concentration at half of the fitted maximal effect; nearly all actives have a fitted effect of over 55% in size
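Chicken DT40 Tdp1-/- cells stably complemented with human TDP1 were seeded at 400 cells/well in medium containing 20 nM camptothecin, exposed to pin-transferred compounds, and grown at 37 °C for at least 48 hr. Viability was read as ATP luminescence.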
HT1080NT lethal = kills 2HG-producing HT-1080-NT fibrosarcoma cells | HT-1080-NT fibrosarcoma viability, CellTiter-Glo ATP luminescence, 48 h | Potency, µM (top dose mostly 46.1 µM), inactives show top-dose activity, negative = less viability, hits mostly cytotoxic | 360,000 compounds, 1.6% hits | AID 686970;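 further: NT is the 2HG producing partner of a matched IDH1 knockdown line; potency means the concentration at half of the fitted maximal effect; 0% = DMSO-treated cells and -100% = media-only wells without cells; nearly all actives have a fitted effect of over 55% in size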
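Read-out is CellTiter-Glo luminescence after 10 minutes at room temperature, following 48 hours' compound treatment of HT-1080-NT cells (750 cells/well, RPMI, 5% FBS, 37 degrees C).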
ELG1 DNA repair = blocks ELG1-dependent DNA repair in HEK293T cells | HEK293T ELG1-luciferase reporter, luminescence, 16 h; DNA damage induced by 5-fluorouridine | 330,000 compounds, 2.3% hits | Potency, µM (doses to about 46.1 µM), inactives show top-dose activity change, negative = inhibition, hits mostly inhibitors; further: potency means the concentration at half of the fitted maximal effect; nearly all actives have a fitted effect of over 55% in size
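Cells (2,000 per well) received 5-fluorouridine plus test compound or DMSO and were incubated 16 hr at 37 °C, 5% CO2. Luciferase activity was read by luminescence 30 min after ONE-Glo addition; signal suppression marked inhibition of damage-induced ELG1 function.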
DT40 TDP1 no CPT = qHTS for Inhibitors of human tyrosyl-DNA phosphodiesterase 1 (TDP1): qHTS in cells in absence of CPT | DT40 Tdp1-/- hTDP1 cells, no CPT, ATP luminescence, 48 h | Potency, µM (series often up to 46.2 µM), inactives show at the top dose activity change, negative = growth inhibition, hits mostly inhibitors | 420,000 compounds, 15% hits; further: potency means the concentration at half of the fitted maximal effect; nearly all actives have a fitted effect of over 55% in size
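No-CPT arm: Tdp1-/-;hTDP1 DT40 cells (400/well) plus compounds, incubated ≥48 hr at 37 °C. Readout CellTiter-Glo luminescence.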
* marks the source's active call; other numbers are inactive results; ? = inconclusive; . = no result given; [ ] = remark or other dose. An excerpt weighted towards active compounds, which were near 19% of everything screened. Unless noted, the call rests on the fitted dose curve; in most records, active means well fitted curve in the direction sought with a large enough effect; inconclusive means small, poorly fitted or top-dose-only effect, or another doubt; inactive means no such curve, though single readings can be large; an effect the other way counts as inactive or inconclusive. Unless noted, on the % scale 0 is the no-effect control and ±100 the full control effect.

SMILES | HT1080 IDH1KD tx | IL1B secr inh | DT40 TDP1 CPT | HT1080NT lethal | ELG1 DNA repair | DT40 TDP1 no CPT
CC(=O)CSc1ncnc2c1oc1ccccc12 | -6% | 19 | -5% | -6% | ? | -16%
CC(C)(C)c1ccc(S(=O)(=O)N2CCN(c3nc(-c4ccccc4)nc4ccccc34)CC2)cc1 | . | . | -19% | . | . | -23%
COc1cccc(Nc2cc(C)nc3ccccc23)c1 | -15% | 9 | ? | -14% | ? | 21µM*
C/C(=N\NC(=O)CCc1c[nH]c2ccccc12)c1cccc([N+](=O)[O-])c1 | -7% | ? | ? | -2% | -19% | ?
CCCCn1c(SCC(=O)Nc2cc(NC(=O)c3ccco3)ccc2C)nc2ccccc2c1=O | 11µM* | 18 | ? | ? | 16µM* | 23µM*
COCCNC(=O)C1(C)CCCN(C(=O)Cc2ccc3ccccc3c2)C1 (configuration not stated) | 18% | 46 | ? | ? | . | ?
COc1ccc2cc(C3CC=C(CO)CN3S(=O)(=O)c3ccccc3[N+](=O)[O-])n(C(=O)OC(C)(C)C)c2c1 (configuration not stated) | ? | -17 | 23µM* | ? | . | 21µM*
COc1ccc(NC(=O)Cc2csc(NC(=O)Nc3ccccc3OC)n2)c(OC)c1 | 3% | -5 | ? | 6% | ? | 13µM*
CC(=O)N(CCc1cccc(C)c1)Cc1cc2cc(C)ccc2[nH]c1=O | 0% | 13 | 15µM* | 1% | ? | ?
CCc1ccc(S(=O)(=O)Nc2cccc(-c3ccc4nncn4n3)c2)s1 | ? | 27 | ? | ? | ? | 15µM*
Fc1ccc2c(c1)-c1c(cnc3cc(-c4ccc(Cl)cc4)nn13)CO2 | . | . | -2% | . | . | -5%
COc1cc(OC)c2nc(-c3cc4c(c(OC)c3)OCCN(Cc3cn(C)nc3C)C4)cc(C)c2c1 | . | . | -6%[9.04 µM] | . | . | ?
CCOC(=O)c1cc2sccc2n1CC(=O)c1ccc2c(c1)OCCO2 | -2% | 13 | 15µM* | -19% | -3% | 13µM*
Cc1cc(NC(=O)NC2(C(F)(F)F)Oc3ccc(Cl)cc3O2)no1 (configuration not stated) | 10µM* | 44 | 18µM* | ? | ? | 18µM*
O=C(c1ccc2c(=O)n(Cc3ccc(Cl)cc3)c(=S)[nH]c2c1)N1CCOCC1 | -10% | -29 | ? | -21% | ? | ?
COCCn1c(=O)cnc2cnc(N3CCN(C)CC3)nc21 | . | . | 23µM* | . | . | -22%
O=C(NCC1CCCO1)C(c1ccc(F)cc1)N(C(=O)Cn1nnc(-c2ccc(F)cc2)n1)c1cccc(O)c1 (configuration not stated) | -6% | -17 | ? | -13% | ? | 9.2µM*
Clc1ccc(C#Cc2cccnc2)cc1 | 21% | 23 | -20% | 25% | ? | 4%
N#CCCn1c(SCC(=O)c2c[nH]c3ccccc23)nc2ccccc21 | -9%[9.24 µM] | -13 | 23µM* | -14% | -1% | 18µM*
COc1cc2c(c(OC)c1OC)-c1ccc(OC)c(=O)cc1C(NC(=O)c1ccccc1)CC2 (configuration not stated) | 0.021µM* | 10 | 0.0092µM* | 0.073µM* | . | 0.018µM*
O=C(O)C1=C[C@H](c2ccc(C(F)(F)F)cc2)C[C@H](OCc2ccc(CO)cc2)O1 | 8% | 6 | -8% | 20% | 9% | -7%
COc1cc(-c2noc(-c3ccc(N4CCCCC4)c([N+](=O)[O-])c3)n2)cc(OC)c1OC | . | . | -3% | . | . | -1%
N=c1c(C(=O)NCc2ccco2)cc2c(=O)n3ccccc3nc2n1CCc1ccccc1 | -4% | -1 | 18µM* | 1% | 1% | 21µM*
